Source: PubChem (several laboratories)
Hits are enriched below; roughly 3.8% of the tested compounds scored in any of these assays.
ERa coact pot: enhances coactivator binding to human estrogen receptor alpha; TR-FRET ERalpha-LBD/SRC-Cy5 coactivator binding, 2 h; 100 = basal binding, no effect; coactivator binding (% of control), % at 25.6 µM; P03372; 86,000 compounds, 1.3% hits; AID 639; in the data active means activity above about 200%;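 further: binding measured in presence of low estradiol as agonist stimulus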
Target sequence (P03372 whole entry, looked up, the tested form may be a part): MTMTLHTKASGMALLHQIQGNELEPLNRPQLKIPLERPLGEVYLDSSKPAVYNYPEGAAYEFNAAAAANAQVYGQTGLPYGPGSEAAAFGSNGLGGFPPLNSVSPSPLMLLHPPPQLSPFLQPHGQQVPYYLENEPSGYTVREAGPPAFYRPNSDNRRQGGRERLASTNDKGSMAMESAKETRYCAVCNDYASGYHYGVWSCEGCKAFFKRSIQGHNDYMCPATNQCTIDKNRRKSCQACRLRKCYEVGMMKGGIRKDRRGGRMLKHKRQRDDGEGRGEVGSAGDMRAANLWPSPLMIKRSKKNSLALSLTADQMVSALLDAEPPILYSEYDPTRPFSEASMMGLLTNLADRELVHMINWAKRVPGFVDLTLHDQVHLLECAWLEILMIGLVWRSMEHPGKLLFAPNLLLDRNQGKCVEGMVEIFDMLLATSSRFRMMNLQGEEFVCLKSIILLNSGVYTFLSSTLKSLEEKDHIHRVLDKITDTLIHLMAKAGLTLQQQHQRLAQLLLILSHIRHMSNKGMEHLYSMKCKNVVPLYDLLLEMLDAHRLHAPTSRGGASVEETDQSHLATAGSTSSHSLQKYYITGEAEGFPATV
ERb coact inh: ER-beta (human) coactivator binding inhibition; TR-FRET ER-beta LBD / SRC1-Cy5 peptide binding; receptor agonist-loaded with 1 µM estradiol; inhibition, % at 25.6 µM; 86,000 compounds, 1.3% hits;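 active means compounds whose percent inhibition of the receptor-coactivator binding signal exceeds about 50% in the single-dose screen, limit read from the data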
Smad3 FoxH1 inh: blocks human Smad3 binding to FoxH1 peptide; 88,000 compounds, 0.29% hits; TR-FRET Smad3/Dy647-FoxH1 peptide binding, europium anti-His; inhibition, % at 25 µM; AID 630; P84022;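 active means compounds that reduce the energy-transfer binding signal between the protein and its labelled peptide by more than half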
ERa SRC1 inh: blocks coactivator binding to human estrogen receptor alpha. TR-FRET ER-alpha LBD / SRC-1 peptide, estradiol-bound. inhibition, % at 25.6 µM. 86,000 compounds, 1.7% hits. AID 629; in the data active means inhibition above about 50%
Calb biofilm kill: kills Candida albicans biofilms. C. albicans biofilm + clotrimazole, Alamar Blue. inhibition, % at 6 µM. 85,000 compounds, 0.14% hits;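 active means inhibition above 20%; inactive means inhibition below 20%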;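 further: preformed 24 hr biofilms exposed to compound for 48 hr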
Of the large screens only hits and unclear results are named; the others gave an inactive call; [ ] = remark or other dose.

O=C(O)c1ccccc1/C=N/N=C1c2ccccc2-c2ccccc21	Smad3 FoxH1 inh 62 (no result: ERa coact pot, ERb coact inh, ERa SRC1 inh, Calb biofilm kill)
O=c1ccc(/C=C/c2ccccc2)nn1Cc1ccc(Cl)cc1Cl	ERa coact pot active[fluorescence artefact?]
S=C(Nc1ccc(N2CCOCC2)cc1)Nc1ccc2nc(-c3ccco3)c(-c3ccco3)nc2c1	ERb coact inh 89[fluorescence artefact?], ERa SRC1 inh 68[fluorescence artefact?]
COc1ccc(-c2oc(NC(=O)CCl)c(C#N)c2-c2ccc(OC)cc2)cc1	ERb coact inh 55.0[fluorescence artefact?]
O=C(Oc1ccc2ccccc2c1)c1ccco1	none
CCc1ccc(C2C(C#N)=C(N)SC(N)=C2C#N)s1	none
Cc1cnc(-c2nnc(N(C)C(=O)c3ccncc3)s2)cn1	none
COCCN1C(=O)c2ccccc2C(C(=O)NCC2CCCO2)C1c1c[nH]c2ccccc12 (centres undefined)	none
CCC(c1nnnn1Cc1ccc2c(c1)OCO2)N1CCN(c2ccc(F)cc2)CC1 (centres undefined)	ERb coact inh 79[fluorescence artefact?]
CCn1cc([N+](=O)[O-])c(C(=O)N2N=C(c3ccc4ccccc4c3)CC2c2cc(Br)ccc2O)n1 (centres undefined)	ERb coact inh 51[fluorescence artefact?]
FC(F)(F)c1nc(SCc2ccc(Cl)cc2)n[nH]1	none (no result: ERa coact pot, ERb coact inh, ERa SRC1 inh, Calb biofilm kill)
CC1CC(C(F)(F)C(F)(F)F)n2nc(C(=O)O)cc2N1 (centres undefined)	ERb coact inh 76[fluorescence artefact?], ERa SRC1 inh 64
COc1nc2c(C)cccc2cc1-c1noc(-c2ccco2)n1	ERa SRC1 inh 54.5[fluorescence artefact?]
C=C(C)CN(CC#N)CC(=C)C	none (no result: ERa coact pot, ERb coact inh, ERa SRC1 inh, Calb biofilm kill)
COc1cc(NC(=O)COc2ccc(-n3cnnn3)cc2)c(OC)cc1Cl	ERb coact inh 66.7[fluorescence artefact?], ERa SRC1 inh 77.1
O=C1c2ccccc2C(=O)N1C[C@]1(C(=O)O)NCCS1(=O)=O	none (no result: ERa coact pot, ERb coact inh, ERa SRC1 inh, Calb biofilm kill)
COc1ccc(-c2nnc3sc(C(C)N4C(=O)c5ccccc5C4=O)nn23)cc1 (centres undefined)	none
COc1cccc(-c2ccc(-c3noc(-c4ccccc4F)n3)c(OC)n2)c1	none
COc1ccc2c3c(ccc2c1)N[C@H](C(=O)O)CC3	none (no result: ERa coact pot, ERb coact inh, ERa SRC1 inh, Calb biofilm kill)
O=C(Nc1ccc(N2CCCC2)cc1)c1ccc(Br)o1	ERb coact inh 68[fluorescence artefact?], ERa SRC1 inh 59[fluorescence artefact?]
CCc1c(C#N)c(N)nc(SCC(=O)OCc2ccccc2)c1C#N	ERa coact pot 207[fluorescence artefact?]
CC1(C)Cc2c(c(-c3ccco3)[nH]c(=O)c2C#N)CS1	ERb coact inh 62[fluorescence artefact?]
Cc1ccccc1C(=O)Nc1ccc(Br)cn1	ERa coact pot 204
COc1ccc2nc(Nc3nc(C)c(CCC(C)C)c(=O)[nH]3)nc(C)c2c1	none (no result: Calb biofilm kill)
Cc1noc(C)c1COc1ccc(C(=O)OCC(=O)N2c3ccccc3NC(=O)C2(C)C)cc1	ERb coact inh 68, ERa SRC1 inh 73
COc1ccc(OCCOCCN2CCOCC2)cc1	none
NCCCc1c(-c2ccccc2)nc(N)[nH]c1=O	none (no result: ERa coact pot, ERb coact inh, ERa SRC1 inh, Calb biofilm kill)
Nc1nc(-c2ccco2)cs1	none
CCc1nc2ccccc2c(C(=O)OCC(=O)Nc2cccc(S(=O)(=O)N3CCOCC3)c2)c1C	Smad3 FoxH1 inh 89
O=[N+]([O-])c1ccc(C2=Nn3c(nnc3-c3ccc(Cl)cc3)SC2)o1	none (no result: ERa coact pot, ERb coact inh, ERa SRC1 inh, Calb biofilm kill)
CC(C)=CCC/C(C)=C/CO	none (no result: ERa coact pot, ERb coact inh, ERa SRC1 inh, Calb biofilm kill)
CN(C)c1nc(-c2ccccn2)nnc1-c1ccccc1	ERa SRC1 inh 57.9[fluorescence artefact?]
COC(=O)C1=C(O)/C(=C\c2ccc(CNC(=O)C(=O)Nc3ccc(C)cc3)o2)N=C1C	ERa SRC1 inh 72[fluorescence artefact?]
CCN(CC)C(=O)CSc1ncnc2c(-c3cccs3)nsc12	ERb coact inh 51[fluorescence artefact?], ERa SRC1 inh 51[fluorescence artefact?]
Cc1ccc(CCNC(=O)c2coc3nc4ccccc4nc23)cc1	ERa coact pot 290[fluorescence artefact?]
COc1ccc(/C=N/n2cc(-c3ccc(OC)cc3)nc2N)cc1	ERa SRC1 inh 77[fluorescence artefact?]
CC(=O)c1n[nH]nc1NC(=O)c1ccccc1	none
Cc1ccc(N2CCN(c3cc(C)nc4nc(C)nn34)CC2)c(C)c1	none
COc1ccc(NCc2c(O)ccc3ccccc23)cc1	none (no result: ERa coact pot, ERb coact inh, ERa SRC1 inh, Calb biofilm kill)
COc1cc(NC(=O)CSc2nnnn2-c2ccccc2)cc(OC)c1OC	ERa coact pot 229[fluorescence artefact?]
Cc1ccc(C2=C(Cl)C(=O)C(c3ccc(C)cc3)=C(Cl)C2=O)cc1	Smad3 FoxH1 inh 52 (no result: ERa coact pot, ERb coact inh, ERa SRC1 inh, Calb biofilm kill)
COc1ccc(-c2nnc3sc(CN4C(=O)c5ccccc5C4=O)nn23)cc1	ERa coact pot 227
N#Cc1c(-c2ccc(Cl)cc2)nc2n(c1=O)CCCS2	none
Cc1oc2c(cc(NS(=O)(=O)c3ccc4c5c(cccc35)C(=O)N4)c3ccccc32)c1C(=O)OC(C)C	ERb coact inh 57, ERa SRC1 inh 93[fluorescence artefact?]
